VDR inhibitor – inhibitors of human vitamin D receptor. P11473. VDR-SRC2-3 peptide fluorescence polarization, 2 h. Potency, µM, for the others: max response, negative = inhibition, most hits filed as inhibitors. actives 0.93% (n = 400,000); note: % is set by controls: 0 for no effect and ±100 for the full control effect
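Reagent solutions, kept cold and dark, are dispensed first; compounds are then pinned in at 23 nl, plates briefly spun, and incubated 2 h at ambient temperature. Inhibition of VDR–SRC2-3 peptide binding is read by fluorescence polarization.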
Vif-A3F inh – blocks the Vif interaction with APOBEC3F; HeLa A3F-eYFP + Vif (tagged APOBEC3F with the HIV-1 protein that degrades it), YFP fluorescence increase; Potency, µM (top dose mostly 46.1 µM), for the others: at the top dose activity, negative = active; actives 0.2% (n = 390,000); note: % of control where 0% means no effect; nearly all actives have a fitted effect of over 65% in size
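Fluorescence increase (Ex 488/Em 500-530) after overnight compound treatment at 37 deg C flags inhibition of Vif-driven A3F-eYFP loss in stable HeLa A3F-eYFP/Vif cells seeded overnight beforehand.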
rTrxR1 inhibitor – inhibitors of rat thioredoxin reductase 1 | actives 1% (n = 390,000) | Potency, µM (series often up to 114 µM), without a hit: at the highest dose activity change, negative = inhibition, actives largely listed as inhibitors | AID 588453 | O89049 | recombinant rTrxR1, NADPH fluorescence consumption, selenite substrate; note: % is set by controls: 0 for no effect and ±100 for the full control effect; nearly all actives have a fitted effect of over 65% in size
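Rat TrxR1 (90 nM in the dispensed reagent) was pre-reduced with 400 uM NADPH for 5 min at room temperature, then incubated with compound for 15 min. After 400 uM selenite was added, NADPH fluorescence (Ex 340/Em 450 nm) was followed for 8 min.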
TrxR1 substrate – rat thioredoxin reductase 1 substrate activity; O89049; purified TrxR1 substrate turnover, NADPH consumption readout; Potency, µM (highest dose often 114 µM), inactives show top-dose activity change, negative = substrate turnover; actives 0.01% (n = 390,000); AID 588456; note: % is set by controls: 0 for no effect and ±100 for the full control effect; nearly all actives have a fitted effect of over 50% in size
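Rat TrxR1, dispensed at 90 nM, was prereduced with 400 uM NADPH (final) for 5 min at ~22 deg C, then incubated with compound 15 min before 400 uM selenite. A first-read NADPH fluorescence drop versus no-compound background flagged substrates.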
Vif-A3G inh – inhibitors of Vif-APOBEC3G interaction; Q9HC16; HeLa A3G-eYFP + Vif (tagged APOBEC3G with the HIV-1 protein that degrades it), YFP fluorescence, overnight; Potency, µM (doses to about 46.1 µM), inactives show at the top dose activity, negative = active, hits mostly inhibitors; actives 0.076% (n = 410,000); AID 602310; note: % is set by controls: 0 for no effect and ±100 for the full control effect; nearly all actives have a fitted effect of over 60% in size
Target sequence (Q9HC16 whole entry, looked up): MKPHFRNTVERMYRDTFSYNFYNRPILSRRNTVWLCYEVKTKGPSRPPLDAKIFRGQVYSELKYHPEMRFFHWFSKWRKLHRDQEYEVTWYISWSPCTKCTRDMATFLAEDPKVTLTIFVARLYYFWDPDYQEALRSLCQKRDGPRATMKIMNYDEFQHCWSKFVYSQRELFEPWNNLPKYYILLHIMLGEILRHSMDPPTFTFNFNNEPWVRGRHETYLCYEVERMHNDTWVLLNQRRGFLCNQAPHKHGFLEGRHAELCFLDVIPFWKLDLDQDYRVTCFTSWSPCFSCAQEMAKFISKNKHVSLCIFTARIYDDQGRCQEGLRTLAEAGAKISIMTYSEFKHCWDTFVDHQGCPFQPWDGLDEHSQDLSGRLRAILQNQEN
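Read-out is eYFP fluorescence (Ex 488/Em 500-530) from Vif-expressing HeLa A3G-eYFP cells; more signal means A3G escaped Vif-mediated degradation. Cells plated overnight, compound pinned in, incubated overnight at 37 deg C.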
An asterisk follows results filed as active; ? = inconclusive; / = not tested or not shown; [ ] = remark or other dose. Compounds with a hit are over-represented: about 1.8% of the library has one in this group of screens. Calls come from the whole dose curve; as a rule, active = well fitted curve in the direction sought with a large enough effect; inconclusive = small, poorly fitted or top-dose-only effect, or another doubt; inactive = no such curve, though single readings can be large; an effect the other way counts as inactive or inconclusive. Potency is the fitted concentration of half-maximal effect.

SMILES | VDR inhibitor | Vif-A3F inh | rTrxR1 inhibitor | TrxR1 substrate | Vif-A3G inh
O=C(CCSc1ccccn1)c1ccccc1 | ? | 5% | 2µM* | -6%[57.1 µM] | -13%
COc1ccc(C2=CC3=C(Br)C(=O)C(C)(OC(=O)c4ccco4)C(=O)C3=CO2)cc1 (centres undefined) | 79µM* | -4% | 50µM* | -2% | 1%
COc1ccccc1CNc1cc(-c2ccccc2)nc2nncn12 | -6% | 6% | 35µM* | -2% | 0%
O=C(C1=C(O)C(=O)N(CCN2CCOCC2)C1c1ccc(Br)cc1)c1cc2ccccc2o1 (centres undefined) | -8% | 8% | 10% | -7% | -7%
Oc1ccc(Br)cc1C1C=C(c2ccc3c(c2)OCO3)NC(c2c(F)cccc2Cl)N1 (centres undefined) | ? | / | -7% | 0% | -22%
CCOCCOC(=O)C1=C(C)Nc2ccc(C)cc2S1 | 89µM* | -5% | 22% | 6% | 0%
N#C/C(=N\Nc1cc(Cl)cc(Cl)c1)c1nnc2n1CCCCC2 | 11% | 4% | 6% | -4% | 4%
COc1ccc(CNC(=O)c2sc3nc4n(c(=O)c3c2C)CCCCC4)cc1 | -9% | 5% | 7.1µM* | 23% | -1%
Cc1c(C(=O)O)cnc2c([N+](=O)[O-])cnn12 | 35µM* | 2% | -4%[57.1 µM] | -12%[57.1 µM] | 0%
O=C(N/N=C/c1ccc([N+](=O)[O-])s1)c1ccccc1Br | -6% | 0% | 20µM* | -2% | -12%
COc1ccc(OCC(=O)Nc2c(C(=O)N3CCN(C)CC3)oc3ccccc23)cc1 | -30% | 4% | 12%[57.1 µM] | 2%[57.1 µM] | 3%
CC(C)(C)c1ccc(C(=O)N2CC(=O)Nc3ccc(F)cc3C2c2ccc(F)cc2)cc1 (centres undefined) | -14% | -8% | 8% | -11% | -3%
COc1ccc(C(=O)/C=C/c2ccc(C)cc2)c(OC(=O)c2ccc([N+](=O)[O-])cc2)c1 | -10% | / | 0% | 1% | 0%
COc1ccc(CCn2c3c(c(=O)[nH]c2=S)CN(CC(C)C)CN3)cc1OC | 0% | / | ? | -9% | /
O=C(O)c1ccccc1SC1CC(=O)N(c2cccc3ccccc23)C1=O (centres undefined) | -20% | -12% | 20µM* | 15% | -3%
Cc1cc(C)cc(NC(=O)/C=C/c2ccc([N+](=O)[O-])s2)c1 | -7% | 11µM* | 17%[57.1 µM] | -11% | ?
CCCCCCCCCCCCCC(=O)Nc1ccc(/C=C/c2ccnc3ccccc23)cc1 | / | / | -9% | -7% | -1%
O=C(NC(=S)NC1C2CC3CC(C2)CC1C3)c1ccccc1 (centres undefined) | 1% | ? | 50µM* | 5% | 0%
O=[N+]([O-])c1ccc2c(c1)C=CC2 | / | / | 13µM* | 2% | -1%
C=C(C)C(=O)/C=C/c1ccc(Br)cc1 | 18µM* | / | / | / | /
COc1cc(/C=C2\SC(=S)N(CCC(=O)Nc3ccccn3)C2=O)cc(OC)c1OC | ? | 25µM* | 19%[57.1 µM] | 12%[57.1 µM] | -21%
O=C1C=C(C2OC(CO)C(O)C2O)C(=O)N1 (centres undefined) | 40µM* | 11% | 7.1µM* | 4% | ?
CCc1ccc(C2C(C#N)=C(N)SC(N)=C2C#N)s1 | ? | 22µM* | ? | -6% | ?
CC(C)N1C/C(=C/c2cccnc2)C(=O)/C(=C/c2cccnc2)C1 | ? | ? | ? | 3% | ?
N#CC1(C#N)OC12CCS(=O)(=O)c1ccccc12 (centres undefined) | ? | -17% | 50µM* | 1% | 0%
SMILES | VDR inhibitor | Vif-A3F inh | rTrxR1 inhibitor | TrxR1 substrate | Vif-A3G inh
O=S(=O)(c1ccc(Cl)cc1)N1CCN(c2nc(Nc3cc(Cl)ccc3O)nc3ccccc23)CC1 | -15% | / | 12%[80.7 µM] | -4%[80.7 µM] | /
CCC(CC)C(=O)Nc1nnc(S(=O)(=O)N(C)c2cc(C)cc(C)c2)s1 | -10% | -6% | 10% | 10%[11.4 µM] | 7%
O=C(NC(=S)Nc1ccccc1)c1cccs1 | 11% | -3% | 50µM* | 4% | -9%
CC(=O)Nc1ccc(NCCc2ccco2)cc1 | / | / | / | / | -3%
O=C(NC(=S)Nc1cccnc1)c1cccc(Cl)c1 | / | -4% | / | / | 0%
COc1ccccc1-c1cc(C(F)(F)F)nc(S(=O)(=O)CCCC(=O)NC(C)C)n1 | ? | 2% | 18µM* | 18% | 1%
